Assay outcomes (PubChem)
MARV entry inh = inhibitors of Marburg virus binding or cell entry; actives 1.8% (n = 300,000); Marburg virus pseudotyped entry inhibition, cell reporter; Potency, µM (top dose mostly 37.8 µM), without a hit: at the top dose activity change, negative = inhibition, actives largely listed as inhibitors; AID 540276; calls by dose curve; tested in HEK293 cells; also: potency is read from the fitted curve at half-maximal effect; % is scaled to controls: 0 for no effect and ±100 for the full control effect
Shiga inhibitor = inhibitors of Shiga toxin in Vero cells; Vero cells, Shiga toxin protein synthesis inhibition reporter; AID 2315; inhibition, % at 38.7 µM; actives 9.2% (n = 290,000); in the data active = inhibition mostly above about 28%, no sharp cut-off; inactive = mostly below about 43%; also: 0% is about no effect
LASV entry inh = inhibitors of Lassa virus binding or cell entry. Lassa virus pseudotype entry inhibition, cell reporter. Potency, µM (highest dose often 37.9 µM), for inactives: at the highest dose activity change, negative = inhibition, actives largely listed as inhibitors. actives 1.2% (n = 300,000). AID 540256; calls by dose curve; tested in HEK293 cells; also: potency is read from the fitted curve at half-maximal effect; % is scaled to controls: 0 for no effect and ±100 for the full control effect; nearly all actives have a fitted effect of over 50% in size
CHX counter = counter-screen for Shiga toxin inhibitors: cycloheximide protein synthesis inhibition; cell reporter, cycloheximide protein synthesis inhibition counterscreen; max response, %; actives 12% (n = 300,000); in the data active = max response mostly above about 13%, no sharp cut-off; inactive = mostly below about 14%; also: read at 38.3 µM for the half of the compounds with a filed dose; 0% is about no effect
Active calls of the source: *; ? = inconclusive; / = no result given; [ ] = dose if it differs, or a comment. In the library only some 12% were active in any assay of this set; here they are far more common.

SMILES	MARV entry inh	Shiga inhibitor	LASV entry inh	CHX counter
CCc1cccc(-n2c(=O)c3cccnc3n2CC(=O)Nc2ccc(OC)c(Cl)c2)c1	/	/	12.1%[46.1 µM]	/
CCCn1nnc(NC(=O)COc2ccc(Cl)cc2)n1	-6.5%[46.1 µM]	12.0	-1.3%	11.1
CCOc1ccc(CN(C(=O)c2cc3ccccc3oc2=O)C2CC2)cc1	10.0%[46.1 µM]	25.8	0.2%	12.4
Cc1cc(C(=O)NCC(=O)Nc2c(C)cccc2C)c(C)o1	?	-3.7	2.7%[46.1 µM]	10.6
CCOc1ccc(NC(=S)N=Nc2c(O)[nH]c3ccccc23)cc1	?	14.0	?	12.6*
O=C(Nc1cccc2ccccc12)N1CCN(c2ncccn2)CC1	/	16.9	/	10.9
Cc1cc(C)cc(C(=O)Nc2ccc(N3CCCC3)cc2)c1	?	72.0*	/	49.8*
O=C(COc1cc2oc(=O)c3c(c2cc1Cl)CCC3)NCc1ccccn1	/	-16.1	/	5.7
CCc1nnc(NC(=O)c2cc3c(s2)CCCCC3)s1	-0.2%	/	?	/
O=C(c1ccco1)N1CCN(CC(O)Cn2c3ccccc3c3ccccc32)CC1 (stereo unspecified)	21.3%	25.4	?	8.6
CCOc1ccc(-c2nnc(SCc3nnc(-c4ccccc4)o3)n2-c2ccccc2F)cc1	?	52.3	?	19.7*
O=C(N/N=C/c1cccc2nccnc12)c1ccccc1O	/	37.0*	/	19.3*
O=C(Oc1oc(-c2ccco2)nc1C=Nc1ccccc1)c1ccco1	?	39.1*	?	15.8*
O=C1NC(=S)N(C(=O)c2ccc(F)cc2)/C1=C/c1cccnc1	-23.9%	7.9	?	8.8
COc1ccc(-c2cc(C3C4C=CCC(C)C4C(=O)N3Cc3ccccc3)ccc2F)cc1OC (stereo unspecified)	/	62.6*	/	51.4*
COCC(=O)N(CCc1ccc(OC)c(OC)c1)Cc1cc2cc(C)ccc2nc1Cl	-20.0%[46.1 µM]	9.0	?	12.6
CN(CC(=O)Nc1cccc(F)c1)CC(=O)N(C)CC(=O)Nc1ccccc1Br	4.3%	/	-3.1%	/
CCOc1ccc(S(=O)(=O)N2CCC(C(=O)N3CCN(c4ccccc4F)CC3)CC2)cc1C	?	-3.9	7.08µM*	-2.8
C=C(C)CSc1nnc([C@@H](N)Cc2ccccc2)o1	16.5%	29.8	37.2%	17.9*
COc1ccc(N2Cc3ccccc3/C2=N\C(=O)Nc2ccccc2)cc1	-10.8%[46.1 µM]	57.2	-3.3%	22.7*
O=C1CN(C(=S)NC(=O)c2ccc(-c3ccccc3)cc2)CCN1	/	62.1	/	15.5*
c1ccc2c(c1)C(=NCC1CCCO1)NC2=NCC1CCCO1 (stereo unspecified)	-0.8%	13.1	-10.4%	5.8
Cn1c(NCc2c[nH]c3ccccc23)nc2ccccc21	?	70.2	?	15.1*
COc1ccc(CNC(=O)CCn2c(=O)oc3ccccc32)c(OC)c1	/	26.1	/	-2.6
CSc1nc2c(c(=O)n1-c1ccc(C)cc1)SCC2	-15.4%	48.8	-13.9%	8.6*
SMILES	MARV entry inh	Shiga inhibitor	LASV entry inh	CHX counter
CCCCn1c(SCC(=O)N(C)C2CCS(=O)(=O)C2)nc2cc(S(N)(=O)=O)ccc21 (stereo unspecified)	/	-2.8	/	-4.7
O=C(CSc1n[nH]c(=O)n1C1CC1)Nc1ccccc1	/	-2.1	/	-3.2
COc1ccc(/C=N/NC(=O)c2ccc(Br)cc2)c(OC)c1	-2.7%[46.1 µM]	46.8	-19.3%[46.1 µM]	23.4*
CCOC(=O)C1=C(C)NC(C)=C(C(=O)OCC)C1C(=O)OCC(=O)N(C)C	12.8%	-5.6	1.0%	1.3
COc1cccc(CN(Cc2ccco2)c2cnc(S(C)(=O)=O)nc2C(=O)Nc2cccc(Cl)c2C)c1	?	/	-6.8%[46.1 µM]	/
Cc1ccc2cccc(NC(=O)C(C)(C)Oc3ccc(Br)cc3)c2n1	-1.8%[46.1 µM]	/	5.9%[46.1 µM]	/
O=C(CSc1ccc(Cl)cc1)N1CCCC1	/	65.2	/	45.6*
O=C(CSc1nc2ccccc2o1)N1c2ccccc2Sc2ccccc21	?	-14.1	?	20.6
O=C(Nc1ncccc1O)c1ccc2c(c1)OCO2	-1.9%[46.1 µM]	/	8.2%	/
CC(C)C[C@H](NC(=O)[C@H](Cc1ccccc1)n1c(=O)[nH]c2ccccc2c1=O)C(=O)N1CCC[C@H]1C(=O)O	/	1.5	/	-1.7
Cc1c(Cl)cccc1NC(=O)CCS(=O)(=O)c1cccc2nsnc12	8.4%[46.1 µM]	/	-18.0%[46.1 µM]	/
COc1ccc(C2=NN(c3nc(-c4ccccc4)c(CC(=O)O)s3)C(c3ccco3)C2)cc1 (stereo unspecified)	?	47.7*	?	17.9*
Cc1ccc(-c2csc3ncnc(NCCN4CCOCC4)c23)cc1	11.2µM*	-12.5	?	-3.4
CC(=O)N1c2ccccc2C(=O)C1N(C)c1ccc(C)cc1 (stereo unspecified)	?	44.6*	21.2%[46.1 µM]	32.8*
Cc1ccc2nc(NCc3ccccc3)[nH]c2c1	?	90.7*	?	34.2*
O=C(/C(C=Nc1cccc(C(F)(F)F)c1)=C(/O)c1ccco1)C(F)(F)F	?	126.5*	12.2%	92.9*
CCCCN(CC)C(=O)c1ccc(Cl)cc1	0.0%[46.1 µM]	-3.2	15.9%[46.1 µM]	-4.7
